In the supplement of paper PMC8371130:
Structures can show the parent of a compound that is named as a salt.

What follows are molecules tested on HL-1 (assay: relative cell viability (CellTiter-Glo) vs DMSO control (% of DMSO control); higher = more viable cells). Details: oxygen condition: hypoxia 48 h (1% O2) + reoxygenation 24 h; 1000 nM.
How it was run: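 One day after HL-1 mouse atrial cardiomyocytes were plated (1000 cells per well, 384-well plates) with compounds at 40, 200, 1000 or 5000 nM in 0.01% DMSO, they were transferred to a hypoxic workstation at 1% O2. After 48 h there, the cells were reoxygenated for 24 h in a normal incubator, and comparison cells stayed in normoxia throughout the same time. Cell viability was quantified with CellTiter-Glo luminescence and normalised to vehicle-treated control cells.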
CC[C@H]1OC(=O)[C@H](C)[C@@H](O[C@H]2C[C@@](C)(OC)[C@@H](O)[C@H](C)O2)[C@H](C)[C@@H](O[C@@H]2O[C@H](C)C[C@H](N(C)C)[C@H]2O)[C@](C)(OC)C[C@@H](C)C(=O)[C@H](C)[C@@H](O)[C@]1(C)O [Clarithromycin] showed a relative cell viability of 105.
With S=c1[nH]cnc2nc[nH]c12 [Mercaptopurine] the relative cell viability was 111.
In the case of CCOc1nc2cccc(C(=O)OC(C)OC(=O)OC3CCCCC3)c2n1Cc1ccc(-c2ccccc2-c2nn[nH]n2)cc1 (configuration not stated) [Candesartan cilexetil], the relative cell viability is reported as 97.6.
NC12CC3CC(CC(C3)C1)C2 [Amantadine hydrochloride] showed a relative cell viability of 93.3.

Same assay, conditions: oxygen condition: hypoxia 48 h (1% O2) + reoxygenation 24 h; 5000 nM
Work on NC(=O)NO [Hydroxyurea] yielded a relative cell viability of 108.
Cc1onc(-c2ccccc2)c1C(=O)N[C@@H]1C(=O)N2[C@@H]1SC(C)(C)[C@@H]2C(=O)O [Oxacillin sodium monohydrate] gave a relative cell viability of 110.
Molecule CC(C)(C(=O)O)c1ccc(C(O)CCCN2CCC(C(O)(c3ccccc3)c3ccccc3)CC2)cc1 (configuration not stated) [Fexofenadine HCl] has a relative cell viability of 99.8.
CN(C)CCCN1c2ccccc2CCc2ccccc21 [Imipramine HCl] showed a relative cell viability of 110.
With CCC[C@H](N[C@@H](C)C(=O)N1[C@H](C(=O)O)C[C@@H]2CCCC[C@@H]21)C(=O)OCC [Perindopril Erbumine] the relative cell viability was 115.
In the case of COc1ccccc1OCCNCC(O)COc1cccc2[nH]c3ccccc3c12 (configuration not stated) [Carvedilol], the relative cell viability is reported as 108.
NCC(=O)CCC(=O)O [5-Aminolevulinic acid hydrochloride] showed a relative cell viability of 110.
For CCNC(=O)CCC/C=C\C[C@@H]1[C@@H](/C=C/[C@@H](O)CCc2ccccc2)[C@H](O)C[C@@H]1O [Bimatoprost], the relative cell viability was 105.
With Nc1nnc(-c2cccc(Cl)c2Cl)c(N)n1 [Lamotrigine] the relative cell viability was 117.
Work on CNCC[C@@H](Oc1ccccc1C)c1ccccc1 [Atomoxetine HCl] yielded a relative cell viability of 108.
Clc1ccc2nsnc2c1NC1=NCCN1 [Tizanidine HCl] gave a relative cell viability of 108.
CC(C)c1c(C(=O)Nc2ccccc2)c(-c2ccccc2)c(-c2ccc(F)cc2)n1CC[C@@H](O)C[C@@H](O)CC(=O)O [Atorvastatin calcium] gave a relative cell viability of 41.7.
Molecule C[C@@H]1CCN(C(=O)CC#N)C[C@@H]1N(C)c1ncnc2[nH]ccc12 [Tofacitinib citrate] has a relative cell viability of 107.
CCN(Cc1ccncc1)C(=O)C(CO)c1ccccc1 (configuration not stated) [Tropicamide] was tested, and the relative cell viability was 107.
In the case of N=C(N)NC(=O)c1nc(Cl)c(N)nc1N [Amiloride hydrochloride], the relative cell viability is reported as 110.
NCCCC(O)(P(=O)(O)O)P(=O)(O)O [Alendronate] showed a relative cell viability of 109.
CC(=O)Oc1ccccc1C(=O)O [Aspirin] gave a relative cell viability of 110.
For NC(=O)N1c2ccccc2CC(=O)c2ccccc21 [Oxcarbazepine], the relative cell viability was 102.
CC(=O)OCC(=O)[C@@]12OC(C)(C)O[C@@H]1C[C@H]1[C@@H]3C[C@H](F)C4=CC(=O)C=C[C@]4(C)[C@@]3(F)[C@@H](O)C[C@@]12C [Fluocinonide] was tested, and the relative cell viability was 99.
In the case of CC(=O)[C@H]1CC[C@H]2[C@@H]3CC=C4C[C@@H](O)CC[C@]4(C)[C@H]3CC[C@]12C [Pregnenolone], the relative cell viability is reported as 117.
CCCOc1ccc(C(=O)OCCN(CC)CC)cc1N [Proparacaine HCl] was tested, and the relative cell viability was 107.
Molecule C=CC[C@@H]1/C=C(\C)C[C@H](C)C[C@H](OC)[C@H]2O[C@@](O)(C(=O)C(=O)N3CCCC[C@H]3C(=O)O[C@H](/C(C)=C/[C@@H]3CC[C@@H](O)[C@H](OC)C3)[C@H](C)[C@@H](O)CC1=O)[C@H](C)C[C@@H]2OC has a relative cell viability of 101.
For O=C(Nc1ccc([N+](=O)[O-])cc1Cl)c1cc(Cl)ccc1O [Niclosamide], the relative cell viability was 17.5.
CCCCCCCCOc1ccccc1C(=O)Nc1ccc(C(=O)OCC[N+](C)(CC)CC)cc1 [Otilonium Bromide] showed a relative cell viability of 114.
Molecule C#C[C@]1(OC(C)=O)CC[C@H]2[C@@H]3CCC4=C[C@@H](OC(C)=O)CC[C@@H]4[C@H]3CC[C@@]21C [Ethynodiol diacetate] has a relative cell viability of 111.
N[C@@H]1CN(c2c(F)cc3c(=O)c(C(=O)O)cn([C@@H]4C[C@@H]4F)c3c2Cl)CC12CC2 [Sitafloxacin hydrate] was tested, and the relative cell viability was 108.
CCCCCCNC(=O)n1cc(F)c(=O)[nH]c1=O [Carmofur] showed a relative cell viability of 18.3.
CCCC(CCC)C(=O)O [Divalproex sodium] was tested, and the relative cell viability was 111.
c1ccc2c(CC3=NCCN3)cccc2c1 [Naphazoline hydrochloride] was tested, and the relative cell viability was 109.
C[C@]12CC[C@@H]3c4ccc(O)cc4C[C@@H](CCCCCCCCC[S+]([O-])CCCC(F)(F)C(F)(F)F)[C@H]3[C@@H]1CC[C@@H]2O (some centres not stated) [Fulvestrant] was tested, and the relative cell viability was 122.
For N=C(N)Nc1ccc(C(=O)Oc2ccc3cc(C(=N)N)ccc3c2)cc1 [Nafamostat mesylate], the relative cell viability was 105.
Cc1cn([C@H]2C[C@H](N=[N+]=[N-])[C@@H](CO)O2)c(=O)[nH]c1=O [Zidovudine] gave a relative cell viability of 112.
O=C(O)Cc1cc(I)c(Oc2ccc(O)c(I)c2)c(I)c1 [Tiratricol] showed a relative cell viability of 119.
Work on C[C@@H](Oc1cc(-c2cnn(C3CCNCC3)c2)cnc1N)c1c(Cl)ccc(F)c1Cl [Crizotinib] yielded a relative cell viability of 70.3.
With CC[C@H]1OC(=O)[C@H](C)[C@@H](O[C@H]2C[C@@](C)(OC)[C@@H](O)[C@H](C)O2)[C@H](C)[C@@H](O[C@@H]2O[C@H](C)C[C@H](N(C)C)[C@H]2O)[C@](C)(OC)C[C@@H](C)C(=O)[C@H](C)[C@@H](O)[C@]1(C)O [Clarithromycin] the relative cell viability was 105.
S=c1[nH]cnc2nc[nH]c12 [Mercaptopurine] showed a relative cell viability of 99.1.
Molecule CCOc1nc2cccc(C(=O)OC(C)OC(=O)OC3CCCCC3)c2n1Cc1ccc(-c2ccccc2-c2nn[nH]n2)cc1 (configuration not stated) [Candesartan cilexetil] has a relative cell viability of 4.71.
In the case of NC12CC3CC(CC(C3)C1)C2 [Amantadine hydrochloride], the relative cell viability is reported as 32.7.
